{"source": "PubChem BioAssay (NCATS)", "note": "Inconclusive results are not listed. Calls of active or inactive are those of the source. Calls come from the whole dose curve; as a rule, active = well fitted curve in the direction sought with a large enough effect; inconclusive = small, poorly fitted or top-dose-only effect, or another doubt; inactive = no such curve, though single readings can be large; an effect the other way counts as inactive or inconclusive.", "data": [{"test_system": "not listed separately", "assay": "Cellular Toxicity (caspase-3) Renal Proximal Tubule (AID 667);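 note: cells exposed to compound for 16 hours at 37 °C before detection; 0% = DMSO basal and 100% = 10 µM staurosporine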", "conditions": "renal proximal tubule cells, primary cells freshly taken from rat; Potency: caspase-3 activation; series mostly up to 91.7 µM; caspase-3 activation: at the top concentration", "summary_of_the_method": "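Caspase-Glo 3/7 read-out, rat primary kidney proximal tubule cells. Compound exposure 16 h, 37 °C; detection after 1 h at RT. Activity scaled to DMSO and 10 uM staurosporine.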", "values": [{"smiles": "Nc1nc(CC(=O)O)cs1", "caspase-3 activation": "2.51% (inactive)"}, {"smiles": "CC(=O)CC(C)C", "caspase-3 activation": "-0.296% (inactive)"}, {"smiles": "CCCCC(CC)CO", "note": "(stereo not drawn)", "caspase-3 activation": "-0.138% (inactive)"}, {"smiles": "CCCCC(=O)N(C)C", "caspase-3 activation": "-9.07% (inactive)"}, {"smiles": "O=CNc1ccccc1", "caspase-3 activation": "-3.56% (inactive)"}, {"smiles": "Clc1ccc(Cl)c(Cl)c1Cl", "caspase-3 activation": "2.22% (inactive)"}, {"smiles": "C=CCCCCCCC=C", "caspase-3 activation": "-1.16% (inactive)"}, {"smiles": "CCCCCCC=O", "caspase-3 activation": "2.92% (inactive)"}, {"smiles": "CCCCC(CC)COCC1CO1", "note": "(stereo not drawn)", "caspase-3 activation": "8.27% (inactive)"}, {"smiles": "Cc1cc(C)cc(N)c1", "caspase-3 activation": "2.67% (inactive)"}, {"smiles": "C=CCOC(=O)COCCC(C)C", "caspase-3 activation": "-6.12% (inactive)"}, {"smiles": "O=C(O)CNC(=O)c1ccc(CO)o1", "caspase-3 activation": "-9.13% (inactive)"}, {"smiles": "C=C(C)C(N)=O", "caspase-3 activation": "5.3% (inactive)"}, {"smiles": "CCN(Cc1ccccc1)c1ccccc1", "caspase-3 activation": "-2.56% (inactive)"}, {"smiles": "O=C(O)c1cccc(Cl)c1Cl", "caspase-3 activation": "-1.99% (inactive)"}, {"smiles": "CC(=O)c1cccc([N+](=O)[O-])c1", "caspase-3 activation": "-7.08% (inactive)"}, {"smiles": "O=C(O)CNC(=O)c1ccc([N+](=O)[O-])cc1", "caspase-3 activation": "-8.62% (inactive)"}, {"smiles": "Nc1c(Cl)cc(Cl)cc1Cl", "caspase-3 activation": "-11% (inactive)"}, {"smiles": "C=CCCCC", "caspase-3 activation": "-9.13% (inactive)"}, {"smiles": "NC(=O)c1cccc([N+](=O)[O-])c1", "caspase-3 activation": "-5.45% (inactive)"}, {"smiles": "C=C(C)OC(C)=O", "caspase-3 activation": "-10.6% (inactive)"}, {"smiles": "CC(C)Cc1nccs1", "caspase-3 activation": "2.07% (inactive)"}, {"smiles": "CC(C)c1ccccc1", "caspase-3 activation": "-4.35% (inactive)"}, {"smiles": "CCOCCOCC", "caspase-3 activation": "0.915% (inactive)"}, {"smiles": "CCC1CO1", "note": "(stereo not drawn)", "caspase-3 activation": "3.5% (inactive)"}, {"smiles": "NC(=O)CCCCC(N)=O", "caspase-3 activation": "-9.26% (inactive)"}, {"smiles": "CCOC(C)(C)C", "caspase-3 activation": "-7.27% (inactive)"}, {"smiles": "CC(N)CN", "note": "(stereo not drawn)", "caspase-3 activation": "0.562% (inactive)"}, {"smiles": "Cc1ccc(C(C)(C)C)cc1", "caspase-3 activation": "5.93% (inactive)"}, {"smiles": "Cc1ccc(C#N)cc1", "caspase-3 activation": "4.23% (inactive)"}, {"smiles": "Cc1ccc(C)cc1", "caspase-3 activation": "4.9% (inactive)"}, {"smiles": "CN(C)CCCCl", "caspase-3 activation": "-1.06% (inactive)"}, {"smiles": "CC(=O)c1nccs1", "caspase-3 activation": "-4.78% (inactive)"}, {"smiles": "CCc1ccccc1", "caspase-3 activation": "2.65% (inactive)"}, {"smiles": "CCCCC(C=O)CC", "note": "(stereo not drawn)", "caspase-3 activation": "-2.21% (inactive)"}, {"smiles": "CC(C)=C1CCC(C)CC1=O", "note": "(stereo not drawn)", "caspase-3 activation": "-0.871% (inactive)"}, {"smiles": "CCCCCCCCC", "caspase-3 activation": "-7.04% (inactive)"}, {"smiles": "C=CCCCCCC", "caspase-3 activation": "-2.6% (inactive)"}, {"smiles": "Cc1ccc(C)c([N+](=O)[O-])c1", "caspase-3 activation": "3.85% (inactive)"}]}, {"target": "Cytochrome P450 3A4 (Homo sapiens) (UniProt P08684)", "sequence (P08684 whole entry, looked up)": "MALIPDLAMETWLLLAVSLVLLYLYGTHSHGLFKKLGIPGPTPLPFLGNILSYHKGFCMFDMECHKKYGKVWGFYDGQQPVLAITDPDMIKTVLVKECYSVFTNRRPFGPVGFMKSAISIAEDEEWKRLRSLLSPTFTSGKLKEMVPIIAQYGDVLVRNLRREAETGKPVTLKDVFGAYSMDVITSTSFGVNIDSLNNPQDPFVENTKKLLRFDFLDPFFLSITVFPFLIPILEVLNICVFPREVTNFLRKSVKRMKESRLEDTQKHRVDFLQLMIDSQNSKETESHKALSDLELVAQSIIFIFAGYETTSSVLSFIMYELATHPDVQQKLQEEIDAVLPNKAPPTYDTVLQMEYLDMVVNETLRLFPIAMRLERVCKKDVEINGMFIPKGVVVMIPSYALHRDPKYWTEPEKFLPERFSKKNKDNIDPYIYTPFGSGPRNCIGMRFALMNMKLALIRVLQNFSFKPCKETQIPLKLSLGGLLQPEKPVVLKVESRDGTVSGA", "assay": "qHTS Assay for Inhibitors and Substrates of Cytochrome P450 3A4 (AID 884); note: % is set by controls: 0 for no effect and ±100 for the full control effect; nearly all actives have a fitted effect of over 50% in size", "conditions": "recombinant CYP3A4, Luciferin-PPXE luminescence; series mostly up to 57.1 µM; activity change, negative = inhibition: at the top concentration", "summary_of_the_method": "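Luminescent readout of luciferin produced by CYP3A4 (20 nM) dealkylation of Luciferin-PPXE, 25 uM (its KM). NADPH-driven reaction ran 60 min at RT after 10 min compound preincubation; data scaled to 57 uM ketoconazole as 100% inhibition.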", "values": [{"smiles": "Nc1nc(CC(=O)O)cs1", "activity change, negative = inhibition": "-9.21% (inactive)"}, {"smiles": "CC(=O)CC(C)C", "activity change, negative = inhibition": "-17.6% (inactive)"}, {"smiles": "CCCCC(CC)CO", "note": "(stereo not drawn)", "activity change, negative = inhibition": "6.07% (inactive)"}, {"smiles": "CCCCC(=O)N(C)C", "activity change, negative = inhibition": "-19.5% (inactive)"}, {"smiles": "O=CNc1ccccc1", "activity change, negative = inhibition": "-1.35% (inactive)"}, {"smiles": "Clc1ccc(Cl)c(Cl)c1Cl", "activity change, negative = inhibition": "-10.9% (inactive)"}, {"smiles": "C=CCCCCCCC=C", "activity change, negative = inhibition": "-0.558% (inactive)"}, {"smiles": "CCCCCCC=O", "activity change, negative = inhibition": "-9.9% (inactive)"}, {"smiles": "CCCCC(CC)COCC1CO1", "note": "(stereo not drawn)", "activity change, negative = inhibition": "-11.5% (inactive)"}, {"smiles": "Cc1cc(C)cc(N)c1", "activity change, negative = inhibition": "-25.2% (inactive)"}, {"smiles": "C=CCOC(=O)COCCC(C)C", "activity change, negative = inhibition": "-6.15% (inactive)"}, {"smiles": "O=C(O)CNC(=O)c1ccc(CO)o1", "activity change, negative = inhibition": "-11% (inactive)"}, {"smiles": "C=C(C)C(N)=O", "activity change, negative = inhibition": "-2.74% (inactive)"}, {"smiles": "CCN(Cc1ccccc1)c1ccccc1", "activity change, negative = inhibition": "-8.57% (inactive)"}, {"smiles": "O=C(O)c1cccc(Cl)c1Cl", "activity change, negative = inhibition": "-8.97% (inactive)"}, {"smiles": "CC(=O)c1cccc([N+](=O)[O-])c1", "activity change, negative = inhibition": "-20.8% (inactive)"}, {"smiles": "O=C(O)CNC(=O)c1ccc([N+](=O)[O-])cc1", "activity change, negative = inhibition": "-16.1% (inactive)"}, {"smiles": "Nc1c(Cl)cc(Cl)cc1Cl", "activity change, negative = inhibition": "-7.33% (inactive)"}, {"smiles": "C=CCCCC", "activity change, negative = inhibition": "-13.4% (inactive)"}, {"smiles": "NC(=O)c1cccc([N+](=O)[O-])c1", "activity change, negative = inhibition": "-6.97% (inactive)"}, {"smiles": "C=C(C)OC(C)=O", "activity change, negative = inhibition": "6.04% (inactive)"}, {"smiles": "CC(C)Cc1nccs1", "activity change, negative = inhibition": "-10.1% (inactive)"}, {"smiles": "CC(C)c1ccccc1", "activity change, negative = inhibition": "-9.49% (inactive)"}, {"smiles": "CCOCCOCC", "activity change, negative = inhibition": "-19.7% (inactive)"}, {"smiles": "CCC1CO1", "note": "(stereo not drawn)", "activity change, negative = inhibition": "-1.52% (inactive)"}, {"smiles": "NC(=O)CCCCC(N)=O", "activity change, negative = inhibition": "-2.02% (inactive)"}, {"smiles": "CCOC(C)(C)C", "activity change, negative = inhibition": "-6.86% (inactive)"}, {"smiles": "CC(N)CN", "note": "(stereo not drawn)", "activity change, negative = inhibition": "-20.7% (inactive)"}, {"smiles": "Cc1ccc(C(C)(C)C)cc1", "activity change, negative = inhibition": "-16.3% (inactive)"}, {"smiles": "Cc1ccc(C#N)cc1", "activity change, negative = inhibition": "-9.41% (inactive)"}, {"smiles": "Cc1ccc(C)cc1", "activity change, negative = inhibition": "-2.71% (inactive)"}, {"smiles": "CN(C)CCCCl", "activity change, negative = inhibition": "-3.94% (inactive)"}, {"smiles": "CC(=O)c1nccs1", "activity change, negative = inhibition": "-0.032% (inactive)"}, {"smiles": "CCc1ccccc1", "activity change, negative = inhibition": "-4.56% (inactive)"}, {"smiles": "CCCCC(C=O)CC", "note": "(stereo not drawn)", "activity change, negative = inhibition": "5.34% (inactive)"}, {"smiles": "CC(C)=C1CCC(C)CC1=O", "note": "(stereo not drawn)", "activity change, negative = inhibition": "-8.49% (inactive)"}, {"smiles": "CCCCCCCCC", "activity change, negative = inhibition": "-4.18% (inactive)"}, {"smiles": "C=CCCCCCC", "activity change, negative = inhibition": "-5.24% (inactive)"}, {"smiles": "Cc1ccc(C)c([N+](=O)[O-])c1", "activity change, negative = inhibition": "-3.72% (inactive)"}]}]}
